M1 ag – human M1 muscarinic receptor agonists, primary screen, Fluo-8 calcium fluorescence, CHO-K1 cells, HTS | AID 588814, 2011 | activation, % at 3 µM | 0.33% of 360,000 active | CHO-K1 hM1, agonist mode; 0% DMSO, 100% acetylcholine EC100 | Muscarinic acetylcholine receptor M1 (Homo sapiens), P11229;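 active = activation above the run's mean compound activation plus 3 SD, cut at about 16% in these data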;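 also: peak over basal fluorescence ratio within a 140 s kinetic read after compound addition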
Target sequence (P11229 whole entry, looked up): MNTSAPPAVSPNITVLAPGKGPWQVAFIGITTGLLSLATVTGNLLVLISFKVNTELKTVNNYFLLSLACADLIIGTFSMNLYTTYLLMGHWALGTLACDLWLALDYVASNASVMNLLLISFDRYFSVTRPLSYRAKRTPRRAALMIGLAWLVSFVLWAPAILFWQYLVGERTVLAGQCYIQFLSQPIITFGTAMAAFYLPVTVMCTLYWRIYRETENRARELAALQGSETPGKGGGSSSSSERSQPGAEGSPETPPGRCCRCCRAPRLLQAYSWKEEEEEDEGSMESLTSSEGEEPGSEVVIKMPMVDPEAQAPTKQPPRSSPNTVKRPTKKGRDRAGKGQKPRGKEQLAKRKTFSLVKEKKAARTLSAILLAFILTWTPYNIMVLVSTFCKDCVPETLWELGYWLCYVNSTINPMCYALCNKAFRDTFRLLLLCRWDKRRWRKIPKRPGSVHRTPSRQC
M1 antag – human M1 muscarinic receptor antagonists, primary screen, CHO-K1 cells, Fluo-8 calcium fluorescence, 1536-well; AID 588852, 2011; CHO-K1 hM1, ACh EC80 antagonist; 1.3% of 360,000 active; inhibition, % at 3 µM; Muscarinic acetylcholine receptor M1 (Homo sapiens), P11229;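 active = percent inhibition above its own plate's cutoff, namely the mean of that plate's compound wells plus 3 SD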;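 also: peak over basal fluorescence ratio during 140 s after agonist addition; 0% = ACh EC80 plus DMSO and 100% = DMSO alone without agonist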
M1 PAM – human M1 muscarinic receptor positive allosteric modulators, primary screen, CHO-K1 cells, Fluo-8 calcium fluorescence, 1536-well | Muscarinic acetylcholine receptor M1 (Homo sapiens), P11229 | CHO-K1 hM1, ACh EC20; 0% = ACh EC20, 100% = maximal ACh | activation, % at 3 µM | 0.088% of 360,000 active; in the data active = activation above about 19%, passing the limit was not always enough
CHO-K1 Ca PAM – nonselective calcium activators in parental CHO-K1 cells, primary screen, counter-screen for M1 PAM project, cell-based, Fluo-8 calcium fluorescence, full deck, 1536-well | ATP EC20; 0% at ATP EC20, 100% at ATP max | activation, % at 3 µM | 0.02% of 360,000 active | AID 602247, 2012;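 active = activation above the run cutoff, the mean activation of all test compounds plus 3 SD, cut at about 40% in these data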;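 also: peak over basal fluorescence ratio in a 140 s read after ATP addition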
CHO-K1 Ca ag – counter-screen for M1 agonists: effect in parental CHO-K1 cells; Fluo-8 calcium fluorescence; scaled to maximal ATP response, vehicle zero; 0.48% of 360,000 active; activation, % at 3 µM; in the data active = activation above about 15%;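 also: untransfected CHO-K1 host cells lacking M1 receptor as counterscreen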
CHO-K1 Ca antag – nonselective inhibitor or artifact in parental CHO-K1 cells; ATP-induced calcium, Fluo-8 fluorescence; inhibition, % at 3 µM; 0.6% of 360,000 active;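 active = inhibition above a per-plate cutoff, the plate's mean sample inhibition plus 3 SD, cut at about 24% in these data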;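 also: 0% = DMSO plus EC80 ATP and 100% = DMSO alone without ATP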
An asterisk follows results filed as active; · = no result given. Sampled rows, rich in hits. Any-hit rate of the full collection: about 2.3%.

SMILES | M1 ag | M1 antag | M1 PAM | CHO-K1 Ca PAM | CHO-K1 Ca ag | CHO-K1 Ca antag
CCN(CC)C(=O)c1ccc(NC(=O)c2cccc(S(=O)(=O)N3CCN(Cc4ccccc4)CC3)c2)cc1 | 0.2 | 19.7 | -10.3 | -18.8 | 9.0 | 29.3*
CCN(CC)P(=O)(c1n(CC)cc[n+]1CC)N(CC)CC | -2.0 | 0.3 | 5.4 | -15.7 | -0.8 | 32.4*
CCOc1ccc(-c2c(C)n(-c3ccc(OCC)cc3)c3[n+]2CCCCC3)cc1 | 0.1 | 30.2 | -10.3 | -15.1 | 12.1 | 39.5*
Fc1ccc(C(OCCN2CCCC2)c2ccc(Br)cc2)cc1 (stereo unspecified) | -7.6 | 81.0* | -23.0 | 8.1 | 2.0 | -3.8
CC1CCC(NCCc2ccc3c(c2)OCO3)CC1 (stereo unspecified) | -10.2 | 33.9* | -29.6 | 11.0 | 2.3 | -24.6
O=C(Cc1ccccc1)N1CCN(Cc2ccc([N+](=O)[O-])cc2)CC1 | -5.2 | 16.9 | -11.4 | -12.8 | -0.2 | 15.3
COC(=O)C1=C(C(=O)OC)C2OC1c1cc3ccccc3cc12 | -1.8 | 7.3 | -0.7 | -10.3 | 3.9 | 23.0
c1coc(CN2Cc3ccccc3-n3nncc3C2)c1 | -5.0 | 0.6 | 5.1 | 7.0 | 0.5 | -5.2
COC(=O)C1=C(c2ccccc2)C[C@@H]2CC[C@H]1N2C(=O)NCc1ccc(F)cc1 | -12.8 | 67.0* | -37.0 | 4.9 | -0.6 | -7.3
CN1CCc2nc(N)c(C#N)c(-c3ccccc3)c2C1 | -7.7 | 33.7* | -19.6 | 0.8 | 0.1 | -13.9
CN1C2CCC1CC(OC(=O)c1ccc(Cl)cc1)C2 (stereo unspecified) | -4.8 | 76.8* | -22.1 | 17.6 | 6.7 | 0.3
CC(=O)Nc1cc([As](=O)(O)O)ccc1O | 19.7* | -17.8 | -6.2 | 6.1 | -0.3 | -10.6
O=C(CN1CCCCC1)c1ccc(F)cc1 | -2.8 | -10.3 | 6.2 | 15.2 | 0.9 | -5.9
COC(=O)C1=C(c2cc3ccccc3o2)C[C@@H]2CC[C@H]1N2C(=O)NCc1ccc(F)cc1 | -12.0 | 66.9* | -38.0 | 12.5 | -0.2 | -13.7
CC(=O)OC1(c2ccccc2)CCN(C2CCCCC2)CC1C (stereo unspecified) | -7.1 | 31.4* | -22.8 | 3.9 | 3.8 | -0.7
CCOC(=O)c1ccc(NC(=O)N2C[C@@H]3C[C@@H](C2)c2cccc(=O)n2C3)cc1 | -13.5 | 18.8 | -9.9 | -17.8 | 0.3 | 24.6*
CN1/C(=C\C=Nc2ccccc2)C(C)(C)c2ccccc21 | -3.3 | 10.4 | -5.1 | -17.7 | 0.8 | 3.9
Cn1c(O)c(/C=C/C=Nc2ccccc2)c(=O)n(C)c1=S | 58.5* | 34.4* | -16.6 | 7.5 | 28.3* | 13.8
CN1C(=O)C(O)N=C(c2ccccc2)c2ccccc21 (stereo unspecified) | -11.3 | 37.5* | -25.2 | -10.2 | 0.4 | -6.3
O=C1CN=C(c2ccc(Cl)cc2)c2oc3ccccc3c2N1 | 17.8* | -14.0 | 8.6 | -1.3 | 0.3 | 5.2
Cc1c2ccncc2c(C)c2c1[nH]c1ccccc12 | 1.6 | -13.9 | -5.1 | 10.2 | 5.1 | 13.6
CC1(C)CSC(Nc2ccc(F)c(Cl)c2)=N1 | -4.5 | 1.5 | -5.9 | 0.8 | 1.9 | 0.7
O=c1[nH]c(=O)n(Cc2ccccc2)c(O)c1C=NCCN1CCNCC1 | -11.9 | 32.9* | -28.2 | 1.9 | 0.5 | -12.5
O=C1NC(=O)C(C2CCCCCC2)C(=O)N1 | 3.2 | -30.3 | 26.1* | -15.7 | 0.2 | -11.9
C[N+](C)(C)CC#CCN1CCCC1=O | 120.5* | 89.0* | -12.3 | 7.2 | 1.7 | 16.2
SMILES | M1 ag | M1 antag | M1 PAM | CHO-K1 Ca PAM | CHO-K1 Ca ag | CHO-K1 Ca antag
COc1cccc(C(=O)C2CCCN(Cc3cccc4c3OCO4)C2)c1 (stereo unspecified) | -10.4 | 65.1* | -29.0 | 4.8 | 3.5 | 7.2
Cc1ccccc1C(O)(Cc1ccccc1)C1CN2CCC1CC2 (stereo unspecified) | -6.0 | 98.5* | -26.1 | 19.8 | 1.4 | -9.3
CN1/C(=C\C=C2C(=O)NC(=O)NC2=O)C(C)(C)c2ccccc21 | 28.6* | 15.1 | -9.3 | -1.7 | 24.9* | 8.2
Nc1ccc2nonc2c1[N+](=O)[O-] | 13.6 | 3.9 | 4.7 | 19.1 | 16.6* | -6.2
COc1ccc(CN2Cc3cc(N4CCCCC4)ccc3-n3nncc3C2)cc1 | -9.2 | -2.6 | 0.9 | 2.0 | -0.2 | 8.0
Fc1ccc(C(OCCN2CCCC2)c2ccc(F)cc2)cc1 | -9.1 | 79.0* | -22.7 | 6.3 | 0.9 | -1.3
c1cc(OCCN2CC2)ccn1 | -7.7 | -12.3 | 2.9 | 15.6 | 0.6 | -15.2
CN(C)C(CNC(=O)Cc1c(Cl)cccc1Cl)c1ccccc1 (stereo unspecified) | -15.6 | 96.5* | -37.3 | 8.4 | -0.2 | 6.4
CC(=O)OC1CC2OC3C=C(C)CCC3(C)C1(C)C21CO1 (stereo unspecified) | -0.5 | -13.6 | 5.6 | 7.3 | 0.5 | -5.8
CCc1cc(=O)oc2c(C)c(OCC(=O)N3C[C@H]4C[C@@H](C3)c3cccc(=O)n3C4)ccc12 | -8.2 | -5.8 | 0.8 | 6.6 | 0.1 | -0.5
CC(=O)Nc1cccc([As](=O)(c2cccc(NC(C)=O)c2)c2cccc(NC(C)=O)c2)c1 | -0.5 | -16.6 | 15.1 | 0.8 | -0.5 | -11.7
C[C@]12CCC3C(CC[C@@H]4C[C@@H](O)CC[C@]34C)C1CC[C@@H]2O (stereo partly specified) | -2.5 | -6.6 | 0.5 | 3.8 | 1.5 | -7.2
N#CC1=C(N)Oc2c(c(=O)oc3ccccc23)C1c1cccnc1 (stereo unspecified) | -2.2 | -11.5 | 5.8 | 5.7 | -0.1 | -10.9
O=C(O)C(Br)CBr (stereo unspecified) | -0.6 | -14.2 | 5.7 | -12.5 | -0.3 | 4.7
COc1ccc2c(C)c(CCC(=O)N3C[C@H]4C[C@@H](C3)c3cccc(=O)n3C4)c(=O)oc2c1 | -3.6 | -7.7 | -2.7 | -0.9 | -0.5 | 6.9
COC(=O)C1=C(c2cc3ccccc3o2)C[C@@H]2CC[C@H]1N2C(=O)NCCNC(C)=O | -12.4 | 32.5* | -24.4 | 0.1 | 1.6 | -1.4
O=C(Nc1ccccc1F)OC1CN2CCC1CC2 (stereo unspecified) | -7.3 | 23.8 | -16.3 | 15.9 | 0.4 | -2.8
CC12Nc3ccccc3C(=O)N1Cc1cnnn1-c1ccccc12 (stereo unspecified) | · | · | · | 2.2 | 0.4 | -4.1
COC(=O)C1=C(c2cccc(OC)c2OC)C[C@@H]2CC[C@H]1N2C(=O)N1CCC(C)CC1 | -4.5 | -5.9 | 7.5 | 14.5 | -0.2 | -6.4
